Reference: PubChem BioAssay (EPA / NIEHS)
Inconclusive results are not listed. The source made the active and inactive calls. Rule for the calls: active = hit-call score of the fitted dose curve at least 0.9, where 1 is the maximum; inconclusive = response in the unintended direction; inactive = score below 0.9.

tested on: chicken Androgen Receptor (AR), gene 422165; assay: ATG_chAR_XSP2: Attagene TRANS-FACTORIAL Multi-Species (XSP2) HepG2 Assay for chicken Androgen Receptor (AR) (AID 2283819);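 note: hits raise reporter mRNA above DMSO so potency is for activation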
Procedure, shortened: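 Readout is reporter mRNA induction via RT-PCR/capillary electrophoresis after 24 h chemical exposure, positive direction relative to DMSO. Transiently transfected HepG2 express chimeric chicken AR–GAL4; AR stimulated by 3 nM 6-alpha-fluorotestosterone and 1.5 nM norgestrel.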

Row | Compound | AC50 | outcome
1 | COP(=S)(OC)Oc1nc(Cl)c(Cl)cc1Cl | 22.9 µM (active) | 
2 | C#CCOS(=O)OC1CCCCC1Oc1ccc(C(C)(C)C)cc1 (stereo unspecified) | 4.55 µM (active) | 
3 | CCOP(=S)(OCC)SCn1c(=O)oc2cc(Cl)ccc21 |  | inactive
4 | COc1ccc(C(c2ccc(OC)cc2)C(Cl)(Cl)Cl)cc1 |  | inactive
5 | CC(C)Oc1cc(-n2nc(C(C)(C)C)oc2=O)c(Cl)cc1Cl |  | inactive
6 | CCCCOC(=O)c1ccccc1C(=O)OCCCC |  | inactive
7 | CC(C)(C)c1ccc(CSc2cnn(C(C)(C)C)c(=O)c2Cl)cc1 |  | inactive

tested on: frog Estrogen Receptor (ER), gene 398734; assay: ATG_frER1_XSP2: Attagene TRANS-FACTORIAL Multi-Species (XSP2) HepG2 Assay for frog Estrogen Receptor (ER) (AID 2283821);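 note: hits raise reporter mRNA above DMSO baseline so potency means agonist or activator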
Procedure, shortened: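 Reporter mRNA induction, detected as fluorescence after RT-PCR and capillary electrophoresis, is the endpoint; activity is fitted upward against DMSO. Cells are human liver HepG2 carrying transfected NR-Gal4 chimeras with GAL4-UAS-driven reporters, harvested 24 h post-dosing.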

Row | Compound | AC50 | outcome
8 | COP(=S)(OC)Oc1nc(Cl)c(Cl)cc1Cl | 43 µM (active) | 
9 | CCCCNC(=O)OCC#CI |  | inactive
10 | COC(=O)N(OC)c1ccccc1COc1ccn(-c2ccc(Cl)cc2)n1 |  | inactive
11 | CCCN(CCC)c1c([N+](=O)[O-])cc(S(N)(=O)=O)cc1[N+](=O)[O-] |  | inactive
12 | CCCCC(CC)COC(=O)c1ccccc1C(=O)OCC(CC)CCCC (stereo unspecified) |  | inactive
13 | CCOP(=S)(OCC)SCn1c(=O)oc2cc(Cl)ccc21 |  | inactive
14 | C=CC1(C)OC(=O)N(c2cc(Cl)cc(Cl)c2)C1=O (stereo unspecified) |  | inactive
15 | COc1ccc(C(c2ccc(OC)cc2)C(Cl)(Cl)Cl)cc1 | 8.82 µM (active) | 
16 | CCCC1COC(Cn2cncn2)(c2ccc(Cl)cc2Cl)O1 (stereo unspecified) | 167 µM (active) | 
17 | CC(C)Oc1cc(-n2nc(C(C)(C)C)oc2=O)c(Cl)cc1Cl |  | inactive
18 | CON(C)C(=O)Nc1ccc(Cl)c(Cl)c1 |  | inactive
19 | CCCCOC(=O)c1ccccc1C(=O)OCCCC | 29 µM (active) | 
20 | OC(c1ccc(Cl)cc1)(c1cncnc1)c1ccccc1Cl (stereo unspecified) |  | inactive
21 | CC(C)(C)c1ccc(CSc2cnn(C(C)(C)C)c(=O)c2Cl)cc1 |  | inactive
